Unmarked numbers belong to inactive results. For some assays here: Entries with a potency or affinity are not part of this list. Active and inactive are the calls of the source. Unless noted, the rule behind the calls is not given here.
How the values were obtained:
[1] = antimalarial activity against Dd2 strain (AID 2302;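 active = growth inhibition above 50% at the single 2 µM test dose, taken to imply half-maximal potency below 2 µM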;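 note: 0% = DMSO untreated growth and 100% = chloroquine plus artemisinin killed control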); conditions: P. falciparum Dd2 in RBCs, LDH growth readout, 72 h; at 2 µM; stronger effect = higher value
[2] = human hepatoma cell viability loss – ATP luminescence, cytotoxicity control for P. falciparum antimalarial project, primary screen (AID 2303;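 active = inhibition above 50%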;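 note: 0% = DMSO wells and 100% = digitonin-killed cells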); conditions: HepG2 viability, 24-48 h, at 10 µM, stronger effect = higher value
[3] = target: L-lactate dehydrogenase (Plasmodium falciparum (isolate CDC / Honduras)) (UniProt Q27743); assay: PfLDH activity inhibition – cell lysate, 3D7 strain, counter-screen for P. falciparum growth inhibition project (AID 2304);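 note: 0% = vehicle and 100% = reference inhibitor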; conditions: P. falciparum 3D7 crude extract, LDH APAD/NBT absorbance; at 2 µM; stronger effect = higher value
Sequence of L-lactate dehydrogenase (Plasmodium falciparum (isolate CDC / Honduras)) (Q27743 whole entry, looked up): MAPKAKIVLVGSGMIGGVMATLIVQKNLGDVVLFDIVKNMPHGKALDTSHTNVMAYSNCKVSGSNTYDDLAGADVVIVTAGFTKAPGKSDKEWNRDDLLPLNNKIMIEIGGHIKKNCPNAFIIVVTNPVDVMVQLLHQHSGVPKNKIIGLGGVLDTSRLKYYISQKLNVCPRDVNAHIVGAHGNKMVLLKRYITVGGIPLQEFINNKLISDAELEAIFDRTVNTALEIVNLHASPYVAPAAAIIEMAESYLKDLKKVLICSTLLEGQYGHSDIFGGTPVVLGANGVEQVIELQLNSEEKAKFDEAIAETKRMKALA

[4] = inhibition of 3D7 malaria parasite growth – strain 3D7 (AID 2306);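 note: 0% = DMSO wells and 100% = chloroquine plus artemisinin control wells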; conditions: P. falciparum 3D7 erythrocytic growth, LDH absorbance, 72 h; at 2 µM; stronger effect = higher value
[5] = target: Calcium-dependent protein kinase 1 (Plasmodium falciparum (isolate 3D7)) (UniProt P62344); assay: PfCDPK1 kinase inhibitors, biochemical, TCAMS library (AID 1159585; cut-off not given, nearly all actives have IC50 up to about 0.98 µM;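 note: inhibitors leave more ATP so luminescence rises with inhibition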); conditions: recombinant PfCDPK1, Kinase-Glo ATP depletion luminescence
Sequence of Calcium-dependent protein kinase 1 (Plasmodium falciparum (isolate 3D7)) (P62344 whole entry, looked up): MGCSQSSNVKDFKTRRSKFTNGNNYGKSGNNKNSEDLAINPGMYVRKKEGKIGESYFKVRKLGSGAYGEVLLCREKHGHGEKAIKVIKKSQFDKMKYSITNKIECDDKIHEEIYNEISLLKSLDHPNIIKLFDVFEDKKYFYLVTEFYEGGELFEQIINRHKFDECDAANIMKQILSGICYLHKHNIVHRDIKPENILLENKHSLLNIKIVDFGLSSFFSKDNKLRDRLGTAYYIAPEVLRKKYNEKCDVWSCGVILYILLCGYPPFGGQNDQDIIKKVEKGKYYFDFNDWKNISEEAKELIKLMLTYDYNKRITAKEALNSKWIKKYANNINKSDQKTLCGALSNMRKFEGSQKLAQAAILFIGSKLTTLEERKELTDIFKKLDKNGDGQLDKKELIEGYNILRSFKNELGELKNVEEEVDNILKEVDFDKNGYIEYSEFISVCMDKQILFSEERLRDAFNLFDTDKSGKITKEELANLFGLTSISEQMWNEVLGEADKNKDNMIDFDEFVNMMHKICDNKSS

[6] = target: Plasmodium falciparum protein kinase 6 (PK6, PF3D7_1337100) (UniProt Q8IDW1); assay: PfPK6 kinase inhibitors, biochemical, TCAMS library (AID 1159586); conditions: recombinant PfPK6, Kinase-Glo ATP depletion luminescence
Sequence of Plasmodium falciparum protein kinase 6 (PK6, PF3D7_1337100) (Q8IDW1 1-305): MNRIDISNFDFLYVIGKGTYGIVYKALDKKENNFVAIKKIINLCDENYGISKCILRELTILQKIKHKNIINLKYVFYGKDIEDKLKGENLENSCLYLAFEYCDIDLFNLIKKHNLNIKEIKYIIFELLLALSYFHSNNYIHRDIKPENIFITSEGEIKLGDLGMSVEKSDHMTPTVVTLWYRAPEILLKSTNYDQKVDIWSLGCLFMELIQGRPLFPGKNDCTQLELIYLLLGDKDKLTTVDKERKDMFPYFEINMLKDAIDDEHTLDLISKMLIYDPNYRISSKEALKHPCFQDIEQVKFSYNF

[7] = target: Protein kinase 7 (PK7), Plasmodium falciparum 3D7 (PF3D7_0213400) (UniProt Q7YTF7); assay: inhibition of Plasmodium PK7 catalytic activity – biochemical, TCAMS antimalarial set, Kinase-Glo luminescence (AID 1159587); conditions: recombinant PfPK7, Kinase-Glo ATP depletion luminescence
Sequence of Protein kinase 7 (PK7), Plasmodium falciparum 3D7 (PF3D7_0213400) (Q7YTF7 1-343): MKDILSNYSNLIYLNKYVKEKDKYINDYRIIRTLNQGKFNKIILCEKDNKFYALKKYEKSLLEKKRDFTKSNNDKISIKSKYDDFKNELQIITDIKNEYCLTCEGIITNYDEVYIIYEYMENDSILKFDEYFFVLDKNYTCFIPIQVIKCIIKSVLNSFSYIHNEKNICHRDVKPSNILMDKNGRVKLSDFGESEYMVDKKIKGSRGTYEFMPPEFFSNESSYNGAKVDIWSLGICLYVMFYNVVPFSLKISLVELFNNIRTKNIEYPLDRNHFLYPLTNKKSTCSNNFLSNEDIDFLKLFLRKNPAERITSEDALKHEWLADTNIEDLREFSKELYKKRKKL

[8] = target: Calcium-dependent protein kinase 4 (Plasmodium falciparum (isolate 3D7)) (UniProt Q8IBS5); assay: PfCDPK4 kinase inhibitors, biochemical, TCAMS library (AID 1159588; cut-off not given, nearly all actives have IC50 up to about 0.91 µM); conditions: recombinant PfCDPK4, Kinase-Glo ATP depletion luminescence
Sequence of Calcium-dependent protein kinase 4 (Plasmodium falciparum (isolate 3D7)) (Q8IBS5 whole entry, looked up): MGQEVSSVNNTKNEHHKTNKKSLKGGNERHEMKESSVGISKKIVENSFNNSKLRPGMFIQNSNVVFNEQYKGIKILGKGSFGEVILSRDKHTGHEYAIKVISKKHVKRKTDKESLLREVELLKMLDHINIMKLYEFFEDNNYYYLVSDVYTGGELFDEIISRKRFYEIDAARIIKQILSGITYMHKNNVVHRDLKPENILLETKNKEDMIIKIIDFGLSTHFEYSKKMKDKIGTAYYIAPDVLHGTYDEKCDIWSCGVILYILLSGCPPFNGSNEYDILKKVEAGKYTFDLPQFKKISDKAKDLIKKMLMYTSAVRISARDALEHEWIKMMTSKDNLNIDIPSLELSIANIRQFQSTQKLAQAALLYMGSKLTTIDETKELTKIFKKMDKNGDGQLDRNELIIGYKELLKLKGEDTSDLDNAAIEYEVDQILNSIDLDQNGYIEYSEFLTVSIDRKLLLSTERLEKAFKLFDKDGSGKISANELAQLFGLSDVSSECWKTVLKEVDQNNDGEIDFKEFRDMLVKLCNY

SMILES | growth inhibition [1] | inhibition [2] | inhibition [3] [%] | growth inhibition [4] | outcome [5] | outcome [6] | outcome [7] | outcome [8]
CCOC(=O)c1ccc(NC(=O)Nc2ccc(-c3ccc(-c4nc5ccccc5[nH]4)cc3)cc2)cc1 | 100% (active) | 49% | 0 | 101% (active) | inactive | inactive | inactive | inactive
Cc1ccc(Oc2ccccc2NC(=O)CCc2nc3ccccc3c(=O)[nH]2)cc1 | 99% (active) | 3% | -3 | 100% (active) | inactive | inactive | inactive | inactive
CCOC(=O)c1cccc(NC(=O)Nc2cc(C)nc3ccccc23)c1 | 90% (active) | 14% | 0 | 100% (active) | inactive | inactive | inactive | inactive
c1cc(CNC2CCCC2)cc(-c2ccc(CNc3ccc4ncccc4c3)cc2)c1 | 24% | 32% | -9 | 98% (active) | inactive | inactive | inactive | inactive
CNc1ccc(CNCc2ccc(-c3ccc(-c4nc5c(C)cccc5[nH]4)cc3)cc2)cc1 | 92% (active) | 35% | -8 | 100% (active) | inactive | inactive | inactive | inactive
CCc1c[nH]c2c(N3CCCS3(=O)=O)cc(C(=O)N[C@@H](Cc3ccccc3)[C@H](O)CNC(C)(C)c3cccc(C(F)(F)F)c3)cc12 | 99% (active) | 20% | 2 | 97% (active) | inactive | inactive | inactive | inactive
CC(CN(C)C)C(=O)Nc1ccc(-c2ccc(-c3nc4ccc(F)cc4[nH]3)cc2)cc1 (configuration not stated) | 95% (active) | 14% | -2 | 101% (active) | inactive | inactive | inactive | inactive
CCc1ccc(O)c(-c2cc(C(=O)Nc3cccnc3)[nH]n2)c1 | 99% (active) | -4% | -7 | 98% (active) | inactive | inactive | inactive | inactive
Cc1cnc(N2CCN(CCCN3CCCC3)CC2)nc1Oc1ccc(-n2ccnc2)cc1 | 82% (active) | 12% | 4 | 99% (active) | inactive | inactive | inactive | inactive
COc1ccc(C=Cc2cc(N)c3ccccc3n2)cc1 | 16% | 38% | 5 | 93% (active) | inactive | inactive | inactive | inactive
COc1ccc(CNCc2ccsc2)cc1-c1ccc(OC)c(S(=O)(=O)NCCN2CCCC2)c1 | 62% (active) | 18% | 0 | 97% (active) | inactive | inactive | inactive | inactive
CC(C)N1CCC(NCc2ccc(-c3ccc(Cl)cc3)cc2)CC1 | 48% | 50% (active) | -3 | 99% (active) | inactive | inactive | inactive | inactive
CN1CCN(CCCCCNc2c3ccccc3nc3ccccc23)CC1 | -8% | 57% (active) | 5 | 99% (active) | inactive | inactive | inactive | inactive
Clc1ccc(CNCCCCCCNCc2ccc(Cl)cc2)cc1 | 28% | 53% (active) | 1 | 96% (active) | inactive | inactive | inactive | inactive
CCCNCc1ccc(-c2ccc(CN(CCOC)C(=O)c3ccco3)cc2)nc1 | 21% | 1% | -7 | 91% (active) | inactive | inactive | inactive | inactive
Cc1cccc2[nH]c(-c3cccc(-c4cccc(NC(=O)c5cccnc5)c4)c3)nc12 | 56% (active) | 28% | -5 | 101% (active) | inactive | inactive | inactive | inactive
C[C@H](Cc1ccc(C[C@@H](C)NC[C@H](O)c2cccc(Cl)c2)cc1)NC[C@H](O)COc1ccccc1 | 60% (active) | 99% (active) | -2 | 96% (active) | inactive | inactive | inactive | inactive
COc1ccc(NS(=O)(=O)c2cc(NC(=O)Cn3ccccc3=O)ccc2N2CCCCC2)cc1 | 83% (active) | 20% | 1 | 92% (active) | inactive | inactive | inactive | inactive
CO/C(=C\C=C\c1cc2cc(Cl)c(Cl)cc2[nH]1)C(=O)NCCCN1CCN(c2cccc(Cl)c2)CC1 | 77% (active) | 58% (active) | 3 | 100% (active) | inactive | inactive | inactive | inactive

— PubChem BioAssay
